The whole screen tested about 1,800 compounds, of which fewer than 10 were called active. Inconclusive results (about 16%) are left out.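 The calls were made as follows: active = compound lowering the normal-ribosome reporter at least twice as much as the humanized-ribosome reporter, growth loss under a set limit; inconclusive = no clear call, values can overlap the other calls; inactive = the rest.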 The list is a sample of the results. Measured potencies and affinities stand elsewhere.
test: growth inhibition of wild-type GFP E. coli versus G2058-humanized strain, dose response, G2058 mutant RFP vs wild-type GFP, cherry-pick, two tests (AID 1035470); details: E. coli WT-GFP vs G2058-humanized RFP, fluorescence, 24 h; series mostly up to 50 µM

outcome, inactive:
COC(=O)c1ccsc1NC(=O)c1cccc(OC)c1
O=[N+]([O-])c1ccc(O)c(CSc2nnnn2-c2ccccc2)c1
COCC(C)NC(=O)c1nn(Cc2ccccc2)c(=O)c2ccccc12 (centres undefined)
Cc1ccc(NC(=O)C[n+]2cc(-c3ccccc3)n3c2CCC3)c(C)c1
COc1cc(OC)c(NS(=O)(=O)c2cccc(C(=O)OCC(=O)NCC3CCCO3)c2)cc1Cl (centres undefined)
Cc1ccc(Nc2nc(C(=O)NCC3CCCO3)cs2)cc1 (centres undefined)
CCOC(=O)c1cccc(OS(=O)(=O)Cc2ccccc2)c1
Cc1ccc(S(=O)(=O)NCc2c(-c3ccccc3)noc2C)cc1
Cc1ccc(NC(=O)COC(=O)CCNS(=O)(=O)c2c(Cl)cccc2Cl)cc1
CC1CCN(C(=O)COC(=O)c2ccccc2NC(=O)c2ccco2)CC1
CCc1cccc(NC(=O)c2ccc3c(=O)n4c(nc3c2)CCCCC4)c1
Cc1cc(C)cc(NC(=O)COC(=O)CC2CCCC2)c1
CCn1c(COc2cccc(OC)c2)nnc1SCC(=O)Nc1cc(OC)ccc1OC
COc1ccc(S(=O)(=O)N2CCOc3ccccc32)cc1
COc1ccc(-n2nc3cc(N)c(Br)cc3n2)cc1
COC(=O)[C@]1(Sc2ccc(C)cc2)CC(=O)N[C@@H]1c1ccccc1
O=C(CSc1nc2ccccc2n1S(=O)(=O)c1cccc([N+](=O)[O-])c1)NCCc1ccccc1
S=c1[nH]nc(-c2ccc3ccccc3n2)n1-c1ccc2c(c1)OCCO2
Cc1ccnc(NS(=O)(=O)c2ccc(NC(=O)c3ccc4c(c3)OCCO4)cc2)n1
COc1ccc(OC)c(-c2nn(-c3ccccc3)cc2C(=O)N2CCc3ccccc3C2)c1
Cc1c(Cc2ccccc2)sc(NC(=O)Cc2ccccc2)c1C(N)=O
COC(=O)c1sccc1NC(=O)CNC(=O)c1ccccc1
O=C(Cc1c(F)cccc1Cl)N(Cc1ccccc1)c1ccccn1
Cc1ccoc1C(=O)Nc1ccc2ccccc2c1
Cc1cc(CNC(=O)c2cc(-c3ccccc3)nc3ccccc23)nn1C
Cc1cccc(-c2nsc(SCC(=O)NCC3CCCO3)n2)c1 (centres undefined)
Cc1ccc2nc(N(CCN(C)C)C(=O)C3CCN(S(=O)(=O)c4cccs4)CC3)sc2c1
COc1ccc(-c2csc(NC(=O)c3ccoc3C)n2)cc1
CCC1CCCCN1C(=O)CSc1nnc(-c2cccc(Cl)c2)o1 (centres undefined)
CCc1nc2ccccc2c(C(=O)OCC(=O)NC(=O)c2cccn2C)c1C
Cc1ccc(Cc2c(-c3ccc(C#N)cc3)nc3ccc(Br)cn23)cc1
CCOC(=O)c1cnc2ccc(OCC)cc2c1NCCCN1CCOCC1
CCOC(=O)C(CC)Sc1cc(C)nc2ccc(OC)cc12 (centres undefined)
COc1ccc(C(=O)COc2ccc(F)cc2)c(O)c1
Cc1cccc(-c2cc3nc4c(c(N5CCOCC5)n3n2)CCCC4)c1
Cc1cccc(NS(=O)(=O)c2cc3c(cc2C)NC(=O)CO3)c1
Cc1cccc(OCCn2c(=O)oc3ccc(C)cc32)c1
CC(=O)Nc1cccc(NC(=O)CCN2C(=O)c3ccccc3S2(=O)=O)c1
c1cncc(-c2nc3cc4ccccc4cc3[nH]2)c1
Cc1ccccc1S(=O)(=O)c1cc2ccccc2nc1N
COc1ccccc1-c1noc2ncnc(Nc3ccccc3C)c12
COc1ccccc1Cc1c(-c2ccc(F)cc2)nc2ccc(Br)cn12
COc1ccc(-c2nc(C3CCCCC3)no2)cc1OC
c1ccc(Sc2ncnc3ccccc23)cc1
COc1cccc(NC(=O)C(C)SCc2ccccc2)c1 (centres undefined)
Cc1cc(Br)ccc1NC(=O)c1ccco1
O=C(CSCc1cnn(-c2ccccc2)c1-n1cccc1)NCc1cccnc1
O=C(Nc1ccc(Cl)c(Cl)c1)c1ccc(Cl)c(Cl)c1
O=[N+]([O-])c1ccc2nc(-c3ccccc3[N+](=O)[O-])[nH]c2c1
O=c1c2ccccc2nc(SCc2ccccc2)n1CC1CCCO1 (centres undefined)
CCOCCCNC(=O)C(NC(=O)c1ccccc1O)c1ccc(C)cc1 (centres undefined)
COc1ccc(Nc2nc(N)c([N+](=O)[O-])c(N3CCCC3)n2)cc1
CS(=O)(=O)c1ccc(Cl)c(NC(=O)CSc2nncn2-c2ccccc2)c1
c1ccc(CSCc2ccccc2)cc1
O=C(Nc1ccc(Cl)c(Cl)c1)N[C@@H]1CC[C@@H](CCn2cc(C3CCCCC3)nn2)O[C@H]1CO
CCOc1ccc(NC(=O)CCc2nnc3ccc(N4CCC(C)CC4)nn23)cc1
Cc1csc(SCc2nc3scc(-c4ccccc4)c3c(=O)[nH]2)n1
CC(C)(C)c1ccc2c(c1)C(c1ccc3c(c1)OCO3)CC(=O)O2 (centres undefined)
Cc1ccccc1Nc1c(-c2cccnc2)nc2ccc(Br)cn12
CC1(CCC(=O)N2CCCC(N3CCN(c4ccc(F)cc4)CC3)C2)CC1 (centres undefined)
C=CCn1c(C)cc(C(=O)CSc2nnc(C3CC3)n2C2CC2)c1C
c1ccc(-c2sc3ccccc3c2-c2ccc(OCCN3CCCCC3)cc2)cc1
CN(C(=O)COC(=O)CSc1ccc(C(N)=O)cc1[N+](=O)[O-])C1CCCCC1
CC(C)OCCCNC(=O)c1ccc(CS(=O)(=O)c2cccc(C(F)(F)F)c2)o1
COc1ccc(C(=O)Nc2cccc3ccccc23)cc1
CCS(=O)(=O)N1CCN(c2ccc([N+](=O)[O-])c(NCC3CCCO3)c2)CC1 (centres undefined)
Cc1nn(S(=O)(=O)c2ccc(Cl)cc2)c(C)c1Sc1ccc([N+](=O)[O-])cc1
C[C@@H]1CN([C@@H](C)CO)C(=O)c2cc(NC(=O)Nc3cccc4ccccc34)ccc2O[C@@H](C)CCCCO[C@@H]1CN(C)C(=O)CCCN(C)C
O=C(COC(=O)C1CC2C=CC1C2)NCCc1ccccc1 (centres undefined)

Reference: PubChem BioAssay AID1035470 (Broad Institute, 2014)
